As usually defined, the inhibition is the drop in the measured response relative to a control, in per cent.

For test [1], the target named is Rho-associated protein kinase 1 (Homo sapiens) (UniProt Q13464). The settings on record: at 1 µM.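 Also: reported values are mean percent inhibition of ROCK1.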
Test [2] concerns the target Rho-associated protein kinase 2 (Homo sapiens) (UniProt O75116). The following applies: at 0.1 µM.
Test [3] has the same target. The following applies: at 1 µM.
Test [4] deals with Ribosomal protein S6 kinase alpha-1 (Homo sapiens) (UniProt Q15418). The following applies: at 0.1 µM.
The target is the same in test [5]. The settings on record: at 1 µM.
Test [6] has as its target Ribosomal protein S6 kinase alpha-3 (Homo sapiens) (UniProt P51812). The following applies: at 0.1 µM.
For test [7] the target is unchanged. The settings on record: at 1 µM.
The target in test [8] is Ribosomal protein S6 kinase alpha-2 (Homo sapiens) (UniProt Q15349). The settings on record: at 0.1 µM.
Chain of Ribosomal protein S6 kinase alpha-2 (Homo sapiens) (Q15349 whole entry): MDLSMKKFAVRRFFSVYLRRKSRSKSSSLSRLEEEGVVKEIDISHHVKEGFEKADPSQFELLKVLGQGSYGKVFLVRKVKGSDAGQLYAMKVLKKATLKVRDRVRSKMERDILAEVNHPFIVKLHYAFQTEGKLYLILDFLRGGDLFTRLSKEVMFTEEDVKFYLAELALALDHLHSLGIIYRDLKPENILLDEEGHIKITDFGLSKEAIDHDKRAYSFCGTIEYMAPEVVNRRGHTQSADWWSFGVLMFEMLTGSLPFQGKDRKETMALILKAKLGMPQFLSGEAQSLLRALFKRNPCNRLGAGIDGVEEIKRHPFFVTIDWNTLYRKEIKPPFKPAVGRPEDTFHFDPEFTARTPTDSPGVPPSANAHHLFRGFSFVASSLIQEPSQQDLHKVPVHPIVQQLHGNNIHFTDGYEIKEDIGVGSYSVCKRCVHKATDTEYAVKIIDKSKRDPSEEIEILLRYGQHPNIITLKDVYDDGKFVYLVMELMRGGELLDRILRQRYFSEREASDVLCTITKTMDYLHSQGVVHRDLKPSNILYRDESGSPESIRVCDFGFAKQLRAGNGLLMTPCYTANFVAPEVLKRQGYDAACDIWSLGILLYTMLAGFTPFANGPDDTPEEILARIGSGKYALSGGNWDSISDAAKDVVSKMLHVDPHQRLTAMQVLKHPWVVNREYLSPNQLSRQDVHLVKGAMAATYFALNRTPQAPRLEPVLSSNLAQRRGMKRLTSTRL
For test [9] the target is unchanged. The following applies: at 1 µM.
The target of test [10] is Ribosomal protein S6 kinase alpha-6 (Homo sapiens) (UniProt Q9UK32). The settings on record: at 0.1 µM.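 Also: reported value is the mean inhibition of RSK4, from the GSK PKIS kinase inhibitor screen.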
Chain of Ribosomal protein S6 kinase alpha-6 (Homo sapiens) (Q9UK32 whole entry): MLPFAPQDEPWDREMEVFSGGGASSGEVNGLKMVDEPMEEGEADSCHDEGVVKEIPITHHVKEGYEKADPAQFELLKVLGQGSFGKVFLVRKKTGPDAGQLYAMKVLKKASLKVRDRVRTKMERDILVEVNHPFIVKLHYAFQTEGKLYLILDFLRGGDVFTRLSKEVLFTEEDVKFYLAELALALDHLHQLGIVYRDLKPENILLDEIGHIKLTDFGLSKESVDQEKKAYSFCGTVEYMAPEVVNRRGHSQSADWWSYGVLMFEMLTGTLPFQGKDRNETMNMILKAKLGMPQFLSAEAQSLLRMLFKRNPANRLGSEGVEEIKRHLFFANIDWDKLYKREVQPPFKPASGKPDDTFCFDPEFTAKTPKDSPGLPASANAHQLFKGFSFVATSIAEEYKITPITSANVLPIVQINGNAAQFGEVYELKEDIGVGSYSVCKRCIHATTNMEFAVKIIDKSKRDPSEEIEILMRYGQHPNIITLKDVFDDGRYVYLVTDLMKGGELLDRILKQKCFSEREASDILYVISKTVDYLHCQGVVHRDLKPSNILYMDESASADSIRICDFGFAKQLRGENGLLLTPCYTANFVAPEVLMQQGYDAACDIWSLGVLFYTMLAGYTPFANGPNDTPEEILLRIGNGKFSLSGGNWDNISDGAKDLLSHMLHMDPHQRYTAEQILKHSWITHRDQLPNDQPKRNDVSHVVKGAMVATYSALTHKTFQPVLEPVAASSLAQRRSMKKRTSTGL

Chain of Rho-associated protein kinase 2 (Homo sapiens) (O75116 whole entry, looked up): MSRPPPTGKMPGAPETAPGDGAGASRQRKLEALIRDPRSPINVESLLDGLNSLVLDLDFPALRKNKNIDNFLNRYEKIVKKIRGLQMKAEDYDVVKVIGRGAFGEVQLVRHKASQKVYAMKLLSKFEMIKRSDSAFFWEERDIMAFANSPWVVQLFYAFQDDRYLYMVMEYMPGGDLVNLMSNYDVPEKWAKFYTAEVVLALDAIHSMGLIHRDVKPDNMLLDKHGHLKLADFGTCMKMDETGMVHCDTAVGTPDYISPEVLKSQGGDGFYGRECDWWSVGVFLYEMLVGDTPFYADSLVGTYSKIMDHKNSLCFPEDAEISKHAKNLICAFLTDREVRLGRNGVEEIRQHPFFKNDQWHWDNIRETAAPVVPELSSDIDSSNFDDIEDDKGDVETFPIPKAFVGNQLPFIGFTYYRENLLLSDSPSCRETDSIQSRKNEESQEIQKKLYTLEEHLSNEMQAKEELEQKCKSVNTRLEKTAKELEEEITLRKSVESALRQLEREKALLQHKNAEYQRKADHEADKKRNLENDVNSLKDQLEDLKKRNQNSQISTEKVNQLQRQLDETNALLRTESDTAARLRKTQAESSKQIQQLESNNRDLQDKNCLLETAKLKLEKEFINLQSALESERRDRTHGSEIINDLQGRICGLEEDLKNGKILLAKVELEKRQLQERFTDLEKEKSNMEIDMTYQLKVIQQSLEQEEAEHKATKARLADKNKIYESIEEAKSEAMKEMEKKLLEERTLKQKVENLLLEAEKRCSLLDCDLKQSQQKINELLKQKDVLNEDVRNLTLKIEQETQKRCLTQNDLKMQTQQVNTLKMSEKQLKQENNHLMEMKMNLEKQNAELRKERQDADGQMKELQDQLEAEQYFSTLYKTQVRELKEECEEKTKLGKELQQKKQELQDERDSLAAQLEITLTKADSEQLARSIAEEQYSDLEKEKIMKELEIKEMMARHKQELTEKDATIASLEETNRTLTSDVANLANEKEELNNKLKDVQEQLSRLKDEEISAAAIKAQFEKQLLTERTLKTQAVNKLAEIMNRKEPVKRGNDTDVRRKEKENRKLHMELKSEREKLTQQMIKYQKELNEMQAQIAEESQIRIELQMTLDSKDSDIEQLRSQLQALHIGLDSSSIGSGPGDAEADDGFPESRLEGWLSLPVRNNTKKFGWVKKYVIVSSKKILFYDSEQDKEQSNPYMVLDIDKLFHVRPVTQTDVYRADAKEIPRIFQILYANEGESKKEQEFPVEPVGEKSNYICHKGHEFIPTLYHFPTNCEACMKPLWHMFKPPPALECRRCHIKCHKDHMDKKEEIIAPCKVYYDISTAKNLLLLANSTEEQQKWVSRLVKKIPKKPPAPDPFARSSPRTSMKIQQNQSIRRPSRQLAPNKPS
Chain of Rho-associated protein kinase 1 (Homo sapiens) (Q13464 2-1354 limits assumed): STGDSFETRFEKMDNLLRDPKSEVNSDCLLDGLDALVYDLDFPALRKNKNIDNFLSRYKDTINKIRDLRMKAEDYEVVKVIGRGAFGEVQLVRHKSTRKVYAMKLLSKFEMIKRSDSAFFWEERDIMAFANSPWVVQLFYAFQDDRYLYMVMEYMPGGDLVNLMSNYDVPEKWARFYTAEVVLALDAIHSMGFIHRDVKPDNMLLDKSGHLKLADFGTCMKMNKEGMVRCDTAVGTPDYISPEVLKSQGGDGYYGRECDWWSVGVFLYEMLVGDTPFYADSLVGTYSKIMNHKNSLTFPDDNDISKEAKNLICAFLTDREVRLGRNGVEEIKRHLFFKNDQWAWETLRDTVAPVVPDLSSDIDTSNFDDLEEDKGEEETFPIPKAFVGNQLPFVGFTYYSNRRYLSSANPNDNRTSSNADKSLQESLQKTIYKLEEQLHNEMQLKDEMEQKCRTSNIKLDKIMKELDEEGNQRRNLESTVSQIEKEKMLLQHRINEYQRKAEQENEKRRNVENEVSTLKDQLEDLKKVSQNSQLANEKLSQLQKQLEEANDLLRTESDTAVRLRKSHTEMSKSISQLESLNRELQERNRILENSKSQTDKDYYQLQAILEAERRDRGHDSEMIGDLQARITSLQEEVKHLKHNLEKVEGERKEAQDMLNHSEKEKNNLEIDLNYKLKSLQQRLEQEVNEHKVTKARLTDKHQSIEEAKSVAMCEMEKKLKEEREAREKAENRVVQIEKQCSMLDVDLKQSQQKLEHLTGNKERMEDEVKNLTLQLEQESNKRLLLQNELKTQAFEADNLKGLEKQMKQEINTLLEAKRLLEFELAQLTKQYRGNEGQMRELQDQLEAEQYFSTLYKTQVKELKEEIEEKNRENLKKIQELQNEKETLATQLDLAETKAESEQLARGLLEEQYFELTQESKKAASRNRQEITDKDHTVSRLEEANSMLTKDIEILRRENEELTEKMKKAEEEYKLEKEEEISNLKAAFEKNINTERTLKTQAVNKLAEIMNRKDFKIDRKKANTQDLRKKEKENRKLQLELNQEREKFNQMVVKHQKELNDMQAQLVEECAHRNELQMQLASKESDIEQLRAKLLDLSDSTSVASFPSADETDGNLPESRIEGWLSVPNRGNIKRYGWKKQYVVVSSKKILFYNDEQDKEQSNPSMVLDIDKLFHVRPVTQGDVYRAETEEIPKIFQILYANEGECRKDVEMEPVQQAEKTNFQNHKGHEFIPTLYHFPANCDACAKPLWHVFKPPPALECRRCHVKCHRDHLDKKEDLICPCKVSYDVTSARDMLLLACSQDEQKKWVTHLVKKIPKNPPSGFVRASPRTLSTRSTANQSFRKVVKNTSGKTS
Chain of Ribosomal protein S6 kinase alpha-3 (Homo sapiens) (P51812 whole entry): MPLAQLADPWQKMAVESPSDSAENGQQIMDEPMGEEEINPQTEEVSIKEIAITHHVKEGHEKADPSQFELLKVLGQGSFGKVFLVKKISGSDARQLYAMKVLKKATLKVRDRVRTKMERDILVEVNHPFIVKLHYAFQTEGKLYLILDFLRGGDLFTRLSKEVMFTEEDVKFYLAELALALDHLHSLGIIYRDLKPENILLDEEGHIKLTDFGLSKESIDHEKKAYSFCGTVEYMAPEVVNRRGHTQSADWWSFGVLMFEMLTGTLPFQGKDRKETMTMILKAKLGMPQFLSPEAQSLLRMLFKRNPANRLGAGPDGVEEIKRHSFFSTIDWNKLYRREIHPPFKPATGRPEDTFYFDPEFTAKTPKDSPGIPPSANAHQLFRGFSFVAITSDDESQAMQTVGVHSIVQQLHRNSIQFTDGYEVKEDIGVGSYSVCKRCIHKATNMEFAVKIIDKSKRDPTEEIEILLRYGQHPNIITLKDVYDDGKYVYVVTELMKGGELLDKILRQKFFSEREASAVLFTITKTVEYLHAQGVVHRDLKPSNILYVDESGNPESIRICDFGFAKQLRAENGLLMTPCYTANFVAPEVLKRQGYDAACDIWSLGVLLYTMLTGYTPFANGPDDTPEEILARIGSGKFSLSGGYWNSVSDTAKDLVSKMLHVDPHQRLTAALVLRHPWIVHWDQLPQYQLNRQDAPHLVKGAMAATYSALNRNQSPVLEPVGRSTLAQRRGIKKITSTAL

Regarding `Fc1ccc(-c2ncn(C3CCNCC3)c2-c2ccnc(Oc3ccccc3)n2)cc1`, the inhibition is 1.62% in test [1]; -0.24% in test [2]; 0.28% in [3]; -0.66% in test [4]; -0.32% in [5]; -1.31% in test [6]. Also, the inhibition in test [7] is -1.67%; in test [8], 1.35%; in test [9] it was 0.51%; in [10], -0.22%.
As to `CCn1c(-c2nonc2N)nc2c(C#CC(C)(C)O)ncc(OCC3CCNCC3)c21`, the inhibition in test [1] turned out to be 13.7%; in test [2], 6.21%; in [3], 27.5%; in test [4], 4.34%; in [5], 19.9%; in test [6], 4.16%. In addition, the inhibition in [7] came to 19%; in test [8] it was 2.47%; in test [9] it was 7.78%; in [10] it was 2.29%.
For `Nc1nonc1-c1nc2cnccc2n1C1CCCCC1`, the inhibition in test [1] was 78.4%; in test [2], 42.4%; in test [3], 83.4%; in test [4], 52.1%; in test [5], 86.4%; in test [6] it was 40.9%. The inhibition in test [7] worked out at 81.4%; in [8], 70%; in [9], 92.6%; in [10], 6.78%.
On to `COc1cccc(-n2ncc3c(N/N=C/c4ccncc4)ncnc32)c1`, for which the inhibition worked out at 9.67% in test [1]; 4.97% in test [2]; 19.4% in [3]; 3.51% in test [4]; 7.17% in test [5]; 1.43% in test [6]. The inhibition amounted to 4.26% in test [7], 2.35% in [8], 4.92% in [9] and 2.25% in [10].
`NS(=O)(=O)c1ccc(N/C=C2\C(=O)Nc3ccc4ncsc4c32)cc1`: the inhibition in test [1] stood at 33%; in test [2] it was 12%; in test [3] it was 47.5%; in test [4], 4.22%; in [5], 31.3%; in test [6], 6.13%. The inhibition in test [7] worked out at 36%; in test [8], 16.5%; in [9], 66.1%; in test [10], 12.6%.
As for `CCn1c(-c2nonc2N)nc2c(C#CC(C)(C)O)ncc(OC[C@@H]3CCCN3)c21`, the inhibition in test [1] was 12.4%; in test [2], -0.51%; in test [3], 10%; in test [4], -0.68%; in [5], 23.3%; in test [6] it was 3.35%. Also, the inhibition is 24.9% in test [7], 2.02% in test [8], 13.3% in test [9] and -0.15% in [10].
Regarding `Cc1cc(-c2ccco2)cc(C)c1/C=C/c1cncc(-c2nn[nH]n2)c1`, the inhibition in test [1] is 1.58%; in test [2], 0.76%; in test [3], 1.41%; in [4], 0.75%; in test [5], 1.35%; in [6], 0.67%. The inhibition was 0.7% in test [7], 1.44% in test [8], 0.92% in [9] and -0.24% in test [10].
Consider `COc1cc2c(cc1Nc1nc(Nc3ccsc3C(N)=O)c3cc[nH]c3n1)N(C(=O)CN(C)C)CCC2`, for which the inhibition in test [1] is 26.1%; in [2] it was 3.13%; in test [3], 23.2%; in test [4], 7.13%; in test [5], 34.8%; in [6] it was -6.28%. In addition, the inhibition is -1.3% in [7], 0.29% in [8], 7.85% in test [9] and 0.38% in test [10].
Regarding `COc1cccc(COc2cc(-n3cnc4ccccc43)sc2C(N)=O)c1`, the inhibition in test [1] is -0.3%; in test [2], -0.06%; in test [3], 0.84%; in test [4], 0.37%; in test [5], 0.21%; in test [6], 0.89%. The inhibition in [7] is -1.45%; in test [8], -0.15%; in test [9] it was 1.4%; in test [10], 1.09%.
Turning to `CCn1c(-c2nonc2N)nc2c(C#CC(C)(C)O)nc(O[C@@H](CN)c3ccccc3)cc21`, the inhibition in test [1] amounted to 51.7%; in test [2], 11.5%; in test [3], 59.4%; in test [4], 19.1%; in test [5] it was 71.6%; in test [6], 18%. Also, the inhibition was 69.5% in test [7], 15.4% in test [8], 69.9% in test [9] and 4.01% in [10].
`NS(=O)(=O)c1ccc(-c2ccc3c(NC(=O)C4CC4)n[nH]c3c2)cc1`: the inhibition stood at 2.34% in [1]; 0.8% in test [2]; 1.01% in test [3]; 1.47% in test [4]; 0.59% in test [5]; 0.4% in test [6]. The inhibition in test [7] amounted to 1.28%; in test [8] it was 0.45%; in test [9], 2.46%; in test [10], 1.52%.
Turning to `NC(=O)c1sc(-n2cnc3cc(C(F)(F)F)ccc32)cc1OCc1ccccc1Br`, the inhibition in test [1] was 0.79%; in test [2], 0.92%; in test [3] it was 1.05%; in test [4], 1.6%; in [5], 2.97%; in [6] it was 3.26%. For the same compound, the inhibition in test [7] worked out at 3.31%; in test [8], 2.33%; in test [9] it was 1.83%; in test [10] it was 1.36%.
Take `CCn1c(-c2nonc2N)nc2c(C#CCN)ncc(OCCCN)c21`: the inhibition in test [1] stood at 48.7%; in test [2], 10.6%; in test [3], 53.7%; in test [4] it was 20.1%; in [5] it was 68.3%; in test [6] it was 24.4%. The inhibition in test [7] was found to be 72.9%; in test [8], 7.65%; in test [9], 48.5%; in test [10], 1.06%.
On to `COc1cc(C=NNc2ncnc3c2cnn3Cc2ccccc2)ccc1O`, for which the inhibition is 5.87% in test [1]; -0.21% in test [2]; 1.36% in test [3]; 1.68% in test [4]; 3.82% in test [5]; 1.86% in test [6]. The inhibition in test [7] is 3.94%; in [8], -0.6%; in test [9] it was 1.82%; in [10], -1.29%.

The values are drawn from ChEMBL document CHEMBL1961873, “Compounds: GSK PKIS; Assays: Nanosyn kinase panel” (2012).
